The subject of test [1] is Lefty1. Briefly: Lefty1 protein binding to printed compounds – biochemical, small-molecule microarray, 635/667 nm fluorescence, primary screen (AID 1139). The conditions noted are these: fluorescence 635/667, higher = more signal.
For test [2], the system named is wheat germ agglutinin (Triticum aestivum), Alexa647-labelled. Briefly: Alexa647-WGA lectin binding to printed small molecules – biochemical, small-molecule microarray, 635/667 nm fluorescence, artefact control for SMM control-protein annotation, profiling panel (AID 1140).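 Further: score merges 667 nm feature emission with signal to noise over triplicate slides.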 The conditions noted are these: WGA-A647 binding, 635 nm fluorescence, higher = more signal.
Test [3] concerns the target Luciferin 4-monooxygenase (Photinus pyralis) (UniProt P08659). Briefly: inhibition of purified Photinus pyralis luciferase – biochemical, luminescence, purified enzyme, 2006 set, primary screen (AID 1141).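 Further: cell-free assay with purified firefly luciferase at 100 ng per well in PBS; test concentration not given here.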 The conditions noted are these: purified firefly luciferase, SteadyGlo luminescence, 30 min; higher = more signal, called active from +8 up or from −8 down.
Test [4] deals with Wnt5a (protein binding on small-molecule microarray). Nature of the test: small molecules binding Wnt5a protein – biophysical, small-molecule microarray, 635/667 nm fluorescence, primary screen (AID 1142).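 Further: fluorescence read at 667 nm with signal to noise per printed feature.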 To be noted: 635 nm fluorescence, higher = more signal.
Test [5] can be described thus: ATP-based viability of Huh7 replicon cells – cell-based, CellTiter-Glo luminescence, basal, 48 h, cytotoxicity control for HCV replication inhibitor project, primary screen (AID 1143).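 Further: Huh7 hepatoma cells carrying a hepatitis C replication reporter with no stimulus; test concentration not given here.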 To be noted: higher = more signal, called active from +8 up or from −8 down.
Test [6] can be described thus: basal CRE-LacZ reporter activity in PC12 – cell-based, unstimulated, primary screen (AID 1145). To be noted: no forskolin, luminescence, 4.5 h, higher = more signal, called active from +8 up or from −8 down.
The nature of test [7]: forskolin-driven CRE-LacZ activity in PC12 – cell-based, CRE-LacZ reporter, forskolin-stimulated, primary screen (AID 1146).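 Further: PC12 cells with 6xCRE LacZ reporter stimulated by forskolin 10 µM; beta-galactosidase reporter signal reflecting CREB driven transcription.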 To be noted: luminescence, 4.5 h, higher = more signal, called active from +8 up or from −8 down.
Test [8] has as its target Streptavidin (Streptomyces avidinii) (UniProt P22629). Nature of the test: compounds binding control protein streptavidin – biophysical, small-molecule microarray, 635/667 nm fluorescence, artefact control for SMM compound annotation, primary screen (AID 1147).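 Further: signal reflects streptavidin binding to arrayed compounds as a control protein.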 The conditions noted are these: higher = more signal.
Test [9] can be described thus: probe aInhba binding on compound microarray – biochemical, small-molecule microarray, 635/667 nm fluorescence, primary screen (AID 1148).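 Further: score merges 667nm spot fluorescence with signal-to-noise for antibody binding to printed compounds.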 The conditions noted are these: higher = more signal.
Test [10] concerns the target Torsin-1A (Homo sapiens) (UniProt O14656). Briefly: TOR1A wild-type binding on microarray – cell lysate, small-molecule microarray, lysate, 635/667 nm, primary screen (AID 1149). The conditions noted are these: COS7 hTOR1A-WT lysate, 635 nm fluorescence, higher = more signal.
Test [11] has the same target. Nature of the test: torsin A mutant lysate binding on microarrays – cell lysate, small-molecule microarray, COS7 lysate, 635/667 nm fluorescence, primary screen (AID 1150).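 Further: score pools 667 nm emission and signal to noise measuring lysate protein binding.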 The conditions noted are these: COS7 hTOR1A mutant lysate, 635 nm fluorescence, higher = more signal.
For test [12], the system named is Sonic hedgehog protein (Shh). Nature of the test: Sonic hedgehog microarray binding compounds – biochemical, small-molecule microarray, 635/667 nm fluorescence, primary screen (AID 1151).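 Further: Shh protein binding to compounds spotted on small-molecule microarray slides; score combines spot fluorescence intensity with signal-to-noise across triplicate slides.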 The conditions noted are these: 635 nm fluorescence, higher = more signal.
A short description of test [13]: optical density shifts of acrAB sulA E. coli – strain DRC41, OD650, 48 h, E. coli filamentation inducer project, primary screen (AID 1152).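 Further: E. coli MC1000 strain DRC41 lacking acrAB efflux pump and sulA.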 To be noted: higher = more signal, called active from +8 up or from −8 down.
Test [14] is described as follows: probe aLefty1 binding on compound microarray – biochemical, small-molecule microarray, 635/667 nm fluorescence, primary screen (AID 1153).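 Further: score merges spot fluorescence with signal-to-noise ratio from the scanned slide images.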 To be noted: higher = more signal.
Test [15] is described as follows: plasmodial surface anion channel blockers, osmotic lysis – cell-based, P. falciparum Indochina, OD700, 1 h, primary screen (AID 1154). To be noted: P. falciparum Indochina infected RBC osmotic lysis, higher = more signal, called active from +8 up or from −8 down.
Test [16] is described as follows: plasmodial surface anion channel blockers, osmotic lysis – cell-based, P. falciparum Indochina, OD700, 2 h, primary screen (AID 1155).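 Further: lysis reports solute entry through the parasite surface anion channel PSAC.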 To be noted: P. falciparum Indochina infected erythrocytes, higher = more signal, called active from +8 up or from −8 down.
Test [17] is described as follows: changes in parasitized red cell lysis, either direction – P. falciparum Indochina, OD700, 3 h, PSAC antagonist project, primary screen (AID 1156). To be noted: P. falciparum-infected erythrocytes, osmotic lysis, higher = more signal, called active from +8 up or from −8 down.
A short description of test [18]: plasmodial surface anion channel blockers, osmotic lysis – cell-based, P. falciparum Indochina, OD700, 18 h, primary screen (AID 1157). To be noted: P. falciparum Indochina infected erythrocytes, osmotic lysis OD700, 18 h; higher = more signal, called active from +8 up or from −8 down.
The nature of test [19]: S6 kinase pathway phospho-S6 level changes – cell-based, A549, cytoblot, luminescence, serum-stimulated, primary screen (AID 1158).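 Further: serum-stimulated A549 lung adenocarcinoma cells; signal is phosphorylated S6 detected by cytoblot immunostaining with HRP secondary.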 To be noted: 5 h, higher = more signal.
The target of test [20] is NADPH oxidase 2 (Homo sapiens) (UniProt P04839). Briefly: compounds shifting NOX2 Amplex Red fluorescence – cell-based, HEK293-NOX2, PMA-stimulated, NOX inhibitor project, primary screen (AID 1159). Further: test concentration not given here. To be noted: 45 min, higher = more signal, called active from +8 up or from −8 down.

The source made the active and inactive calls.

Streptavidin (Streptomyces avidinii), sequence (P22629 whole entry, looked up): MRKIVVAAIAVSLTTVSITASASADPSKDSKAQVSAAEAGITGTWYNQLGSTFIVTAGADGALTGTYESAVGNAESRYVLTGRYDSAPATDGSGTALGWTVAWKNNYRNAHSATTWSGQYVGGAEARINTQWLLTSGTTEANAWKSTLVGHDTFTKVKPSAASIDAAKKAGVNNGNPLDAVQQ
NADPH oxidase 2 (Homo sapiens), sequence (P04839 whole entry, looked up): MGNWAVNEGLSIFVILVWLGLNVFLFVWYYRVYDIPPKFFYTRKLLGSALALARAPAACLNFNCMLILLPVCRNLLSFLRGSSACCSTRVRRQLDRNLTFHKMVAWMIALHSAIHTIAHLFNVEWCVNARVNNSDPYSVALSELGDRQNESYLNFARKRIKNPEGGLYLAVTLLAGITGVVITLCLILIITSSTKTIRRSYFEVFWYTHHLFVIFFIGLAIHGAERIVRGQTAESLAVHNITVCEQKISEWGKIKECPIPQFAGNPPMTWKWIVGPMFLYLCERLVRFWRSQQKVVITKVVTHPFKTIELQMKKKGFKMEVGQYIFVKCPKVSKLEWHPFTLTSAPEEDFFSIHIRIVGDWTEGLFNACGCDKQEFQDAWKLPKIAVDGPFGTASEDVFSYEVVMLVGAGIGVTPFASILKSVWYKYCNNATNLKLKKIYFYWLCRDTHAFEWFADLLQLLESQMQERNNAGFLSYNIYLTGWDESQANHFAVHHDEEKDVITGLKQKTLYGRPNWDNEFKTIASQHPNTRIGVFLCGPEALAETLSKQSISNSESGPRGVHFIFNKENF
Luciferin 4-monooxygenase (Photinus pyralis), sequence (P08659 whole entry, looked up): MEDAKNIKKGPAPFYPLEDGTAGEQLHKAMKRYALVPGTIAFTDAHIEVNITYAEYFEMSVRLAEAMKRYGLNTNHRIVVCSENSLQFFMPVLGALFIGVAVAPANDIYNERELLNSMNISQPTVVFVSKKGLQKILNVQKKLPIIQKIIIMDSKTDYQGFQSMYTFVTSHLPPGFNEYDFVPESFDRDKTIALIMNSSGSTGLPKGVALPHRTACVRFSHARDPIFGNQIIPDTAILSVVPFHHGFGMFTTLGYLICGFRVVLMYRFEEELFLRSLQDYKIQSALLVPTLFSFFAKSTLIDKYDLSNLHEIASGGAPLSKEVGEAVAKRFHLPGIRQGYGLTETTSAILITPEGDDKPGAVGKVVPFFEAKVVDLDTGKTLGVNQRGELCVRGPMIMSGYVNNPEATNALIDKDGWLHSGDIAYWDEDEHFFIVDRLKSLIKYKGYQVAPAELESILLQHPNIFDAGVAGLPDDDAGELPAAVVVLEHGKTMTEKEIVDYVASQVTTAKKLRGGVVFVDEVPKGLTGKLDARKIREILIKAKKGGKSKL
Torsin-1A (Homo sapiens), sequence (O14656 whole entry, looked up): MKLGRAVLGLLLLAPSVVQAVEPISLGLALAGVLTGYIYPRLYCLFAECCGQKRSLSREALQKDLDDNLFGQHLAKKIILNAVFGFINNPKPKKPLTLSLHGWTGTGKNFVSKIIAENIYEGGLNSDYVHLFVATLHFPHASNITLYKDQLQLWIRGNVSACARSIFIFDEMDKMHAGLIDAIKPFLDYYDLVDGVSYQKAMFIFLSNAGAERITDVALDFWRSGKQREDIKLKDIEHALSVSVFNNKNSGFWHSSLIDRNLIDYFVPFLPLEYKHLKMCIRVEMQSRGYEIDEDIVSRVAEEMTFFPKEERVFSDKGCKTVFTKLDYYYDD

For `CC(C)C(CO)N1C(=O)[C@@H]2[C@H]3C(=O)OCC=C[C@H]3OC23C=CCN(Cc2ccccc2)C(=O)[C@@H]13` (stereo not given in full), the composite z-score in test [1] was -0.375; in [2], -1.06; in [4], -0.353; in [8], -1.32; in test [9] it was -0.195; in test [10], -0.411. Besides, the composite z-score in test [11] is -1.02; in test [12] it was 0.565; in test [14] it was -0.268. Moreover, the z-score in test [3] is -0.511 (inactive); in test [5] it was -0.524 (inactive); in [6] it was 0.325 (inactive); in test [7], 0.559 (inactive); in test [13], 1.64 (inactive); in test [15], 0.379 (inactive). In addition, the z-score in test [16] is -0.0407 (inactive); in test [17] it was 1.32 (inactive); in [18] it was -0.16 (inactive); in test [19], -0.257; in test [20] it was 1.5 (inactive).
With `C=CCC(OC(C)=O)[C@@H]1[C@@H](N(Cc2cc3ccccc3o2)C(=O)c2ccc(-c3ccccc3)cc2)c2cc(OCCCO)ccc2N1C(=O)c1ccc(-c2ccccc2)cc1` (stereo not given in full), the composite z-score was -0.147 in [1]; -0.316 in [2]; 0.0258 in test [4]; -0.0123 in [8]; 0.0497 in [9]; -0.347 in [10]. For the same compound, the composite z-score came out at 0.244 in [11], 0.224 in test [12] and 0.0038 in test [14]. For the same compound, the z-score in [3] was -1.02 (inactive); in test [5], 0.267 (inactive); in test [6] it was 0.6 (inactive); in test [7] it was -0.625 (inactive); in [13], 2.06 (inactive); in test [15], -0.0828 (inactive). Also, the z-score was 0.179 (inactive) in [16]; -0.0582 (inactive) in [17]; -0.0337 (inactive) in test [18]; 0.436 in test [19]; 0.989 (inactive) in [20].
Take `C=C(COC)/C(=C/C[C@H](OC(C)=O)c1ccc(CO)o1)c1cnc2ccccc2c1`: the composite z-score in [1] turned out to be 1.58; in test [2], 1.35; in test [4] it was 0.251; in test [8], 1.45; in test [9], 0.0173; in test [10], 1.21. Moreover, the composite z-score in [11] was 1.42; in test [12], 2.15; in test [14], -0.145. In addition, the z-score in [3] was -2.1 (inactive); in test [5], -0.461 (inactive); in [6], 0.844 (inactive); in test [7] it was -1.08 (inactive); in test [13] it was 1.23 (inactive); in [15] it was 3.78 (inactive). The z-score in [16] is -1.35 (inactive); in [17] it was -0.148 (inactive); in [18] it was -2.05 (inactive); in test [19], -0.198; in test [20], 2.33 (inactive).
With `CC(C)CNC(=O)[C@@H]1c2ccccc2C(=O)N(Cc2ccc(OC(F)(F)F)cc2)[C@H]1c1ccc(CO)cc1`, the composite z-score in test [1] is 1.52; in [2], 0.75; in test [4], 0.314; in test [8], 0.941; in test [9], 0.25; in test [10] it was 0.864. For the same compound, the values for the composite z-score in test [11], in test [12] and in test [14] were 0.72, 2.02 and 0.315, respectively. In addition, the z-score was -1.25 (inactive) in [3]; -2.27 (inactive) in test [5]; -0.646 (inactive) in test [6]; -1.28 (inactive) in test [7]; 3.99 (inactive) in [13]; 2.06 (inactive) in [15]. Further, the z-score in test [16] is -0.18 (inactive); in test [17], 0.209 (inactive); in test [18] it was -0.657 (inactive); in [19], 1.69; in test [20] it was -1.43 (inactive).
`O=C(N1CCCCC1)[C@@]1(Cc2ccccc2)N=C(c2ccc(OCCCO)cc2)O[C@H]1c1ccccc1`: the composite z-score in test [1] is -0.341; in [2], 1.07; in [4], 0.578; in test [8], 1.13; in test [9], 0.749; in test [10], 0.599. In addition, the composite z-score in test [11] was 1.42; in [12], -0.401; in [14], 1.17. Besides, the z-score in test [3] was -1.52 (inactive); in [5] it was -5.07 (inactive); in [6] it was 0.414 (inactive); in test [7], -1.06 (inactive); in test [13] it was 0.696 (inactive); in test [15], 14.3 (active). The z-score was 2.37 (inactive) in test [16]; 2.82 (inactive) in test [17]; -0.657 (inactive) in [18]; 0.845 in test [19]; -2.63 (inactive) in test [20].
With `C=C(CCCC)/C(=C/C[C@H](OC(=O)c1ccncc1)c1ccc(CO)o1)c1cnc2ccccc2c1`, the composite z-score in [1] is 1.38; in test [2], 1.28; in test [4] it was 0.216; in test [8] it was 0.783; in [9], 0.212; in test [10] it was 0.378. For the same compound, the composite z-score in [11] amounted to 0.324; in test [12], 1.95; in [14], 0.301. Also, the z-score in test [3] was -2.94 (inactive); in test [5], -0.807 (inactive); in test [6], 3.77 (inactive); in [7], -1.24 (inactive); in test [13], 0.822 (inactive); in test [15], 7.89 (inactive). In addition, the z-score in test [16] is -0.0845 (inactive); in [17], 1.04 (inactive); in [18], -1.01 (inactive); in [19] it was -0.367; in test [20], 2.49 (inactive).
As to `C=CCN1C(=O)[C@@]2(O[C@@H](CCO)[C@H]([Si](C)(C)c3ccc(OC)cc3)[C@H]2C)c2cc(N(C=O)c3ccccc3)ccc21`, the composite z-score in test [1] is 0.124; in test [2] it was 0.918; in test [4] it was 0.125; in test [8], -0.387; in [9] it was -0.0044; in test [10], 0.0589. In addition, the values for the composite z-score in [11], in test [12] and in [14] were 0.0237, 0.207 and -0.16, respectively. The z-score in [3] is -1.66 (inactive); in test [5], -7.99 (inactive); in test [6], 16.9 (active); in [7], -4.02 (inactive); in test [13] it was 1.55 (inactive); in test [15], 24 (active). Besides, the z-score in test [16] was 7.57 (inactive); in [17], -0.599 (inactive); in [18], 0.279 (inactive); in test [19], 0.183; in test [20] it was -0.477 (inactive).
For the compound `O=C(NO)[C@]1(Cc2ccccc2)N=C(c2ccc(OCCCO)cc2)O[C@@H]1c1ccccc1`, the composite z-score in test [1] was -0.458; in test [2], 0.162; in test [4], -0.229; in test [8], -0.585; in [9] it was -0.0782; in test [10], -0.427. For the same compound, the composite z-score in test [11] is 0.411; in [12] it was -0.351; in [14], 0.0278. Moreover, the z-score is -2.34 (inactive) in test [3]; -1.7 (inactive) in [5]; 3.01 (inactive) in test [6]; -1.91 (inactive) in test [7]; 3.88 (inactive) in test [13]; 15 (active) in test [15]. The z-score was 0.971 (inactive) in [16]; -0.479 (inactive) in test [17]; -0.21 (inactive) in test [18]; 2.81 in test [19]; 0.709 (inactive) in test [20].
As for `CCOC(=O)C[C@H]1[C@H](OC(=O)c2cc3ccccc3oc2=O)[C@@H](NC(=O)c2ccccc2)c2cc(OCCCO)ccc2N1C(=O)Cc1ccc(OC)cc1`, the composite z-score was 0.584 in test [1]; 0.247 in test [2]; 0.146 in [4]; 0.0709 in test [8]; 0.0464 in test [9]; 0.151 in test [10]. Moreover, the composite z-score in [11] is 0.098; in [12] it was 0.251; in test [14] it was -0.0051. For the same compound, the z-score was -0.243 (inactive) in test [3]; -4.64 (inactive) in test [5]; 8.63 (active) in test [6]; -2.07 (inactive) in test [7]; 3.12 (inactive) in [13]; 3.28 (inactive) in test [15]. The z-score in test [16] was -0.825 (inactive); in [17] it was 0.076 (inactive); in test [18] it was -2.29 (inactive); in [19], 2.39; in test [20], -0.224 (inactive).

The record behind these values is PubChem BioAssay.
